Bioassay records from PubChem BioAssay.
In the library only some 1.6% were active in any assay of this set; here they are far more common.
Vif imaging: blocks HIV Vif function; HEK293T cells, Vif self-association by quenched fluorescence, imaging, 24 h; inhibition, % at 7.49 µM; actives 0.35% (n = 340,000); AID 602346; in the data active = inhibition above about 50%, passing the limit was not always enough; inconclusive = no clear call, values can overlap the other calls; inactive = below about 31%
Glyco luc inh: blocks N-linked glycosylation in D54 reporter cells; AID 588692; reporter increase, % at 12.5 µM; D54 ERlucT glycosylation luciferase reporter, 24 h; percent of 100 nM tunicamycin response; actives 0.23% (n = 360,000);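 active = mean luciferase reporter signal, scaled so untreated is 0 and the glycosylation-blocking control 100, at or above a set limit in every replicate; inconclusive = mean reaches the limit but not every replicate does; inactive = mean below the limit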;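 note: luciferase carries N-glycosylation sites so blocking glycosylation raises the light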
Myeloid diff MLP: compounds promoting myeloid differentiation | ER-HoxA9 myeloid progenitors, lysozyme-GFP differentiation, flow cytometry | calls only at 10 µM | actives 1% (n = 360,000) | AID 624256;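 active = normalized GFP-positive differentiation at or above the plate's own cutoff, the solvent-only control mean plus 3 SD; inconclusive = no clear call, values can overlap the other calls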;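 note: cells exposed to compound for four days before flow analysis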
RAD54 inh: inhibitors of human RAD54 branch migration | Q92698 | RAD54 Holliday junction branch migration, FAM/BHQ fluorescence | inhibition, % at 10.4 µM | actives 0.14% (n = 360,000) | AID 602329;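 active = mean normalized replicate activity at least 40 and at least half of replicates scoring 40 or more; inconclusive = only one of the two criteria met; inactive = mean below 40 and under half of replicates reaching 40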;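 note: inhibitors cause a drop in the FAM fluorescence signal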
ABCB6 inh MLPCN: blocks the human ABCB6 transporter; Q9NP58; K562-ABCB6 porphyrin accumulation, flow cytometry, 1 h; active compounds read low; fluorescence ratio to DMSO, % at 10 µM; actives 0.19% (n = 360,000);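 active = fluorescence ratio to DMSO below 75%, the collection mean minus 3 SD; inconclusive = too few cells collected in the well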;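 note: signal is porphyrin accumulated inside mitochondria; lower ratio means ABCB6 inhibition with less porphyrin fluorescence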
Target sequence (Q9NP58 whole entry, looked up): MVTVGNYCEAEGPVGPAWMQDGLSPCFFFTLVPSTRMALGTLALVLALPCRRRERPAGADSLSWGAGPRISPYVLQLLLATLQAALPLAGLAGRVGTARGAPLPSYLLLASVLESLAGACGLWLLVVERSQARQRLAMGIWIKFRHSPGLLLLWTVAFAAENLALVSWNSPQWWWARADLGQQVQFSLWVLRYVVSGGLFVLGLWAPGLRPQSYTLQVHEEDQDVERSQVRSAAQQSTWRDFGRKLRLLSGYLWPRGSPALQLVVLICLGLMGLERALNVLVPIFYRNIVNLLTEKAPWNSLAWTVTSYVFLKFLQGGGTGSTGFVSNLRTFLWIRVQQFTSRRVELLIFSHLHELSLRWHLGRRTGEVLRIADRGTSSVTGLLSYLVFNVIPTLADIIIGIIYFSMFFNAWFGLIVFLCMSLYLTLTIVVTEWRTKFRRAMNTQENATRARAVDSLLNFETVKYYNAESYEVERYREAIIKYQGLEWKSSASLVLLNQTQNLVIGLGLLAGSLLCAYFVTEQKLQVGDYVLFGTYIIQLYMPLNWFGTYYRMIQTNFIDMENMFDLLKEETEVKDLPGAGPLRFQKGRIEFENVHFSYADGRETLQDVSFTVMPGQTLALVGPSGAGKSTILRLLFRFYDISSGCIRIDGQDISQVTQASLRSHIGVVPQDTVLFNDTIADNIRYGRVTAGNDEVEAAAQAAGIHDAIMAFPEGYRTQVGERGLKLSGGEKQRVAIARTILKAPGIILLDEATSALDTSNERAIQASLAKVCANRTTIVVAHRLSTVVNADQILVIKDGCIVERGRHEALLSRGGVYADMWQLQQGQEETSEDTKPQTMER
Large screens that a line does not name were inactive.

CSc1nc2ncc(C(=O)O)c(N)n2n1	Vif imaging 51
O=C(CN1CCOCC1)N1CCCCN2[C@H](CO)[C@H](c3ccc(C#Cc4ccccc4)cc3)[C@@H]2C1	none (no result: Vif imaging, Glyco luc inh, Myeloid diff MLP, ABCB6 inh MLPCN)
O=C(Nc1c(Cl)ccc2nsnc12)c1ccc([N+](=O)[O-])o1	Glyco luc inh 46.0, Myeloid diff MLP inconclusive
Cc1c(NC(=O)c2cc3c(=O)n4ccccc4nc3s2)c(=O)n(-c2ccccc2)n1C	none (no result: RAD54 inh)
Cc1ccc(S(=O)(=O)Nc2ccc3c(c2)n(C)c(=O)n3C)cc1	Glyco luc inh 64.7
Cc1noc(C)c1S(=O)(=O)N(C)C[C@@H]1OCCCC[C@@H](C)Oc2ccc(NC(=O)Cc3ccccc3)cc2C(=O)N([C@@H](C)CO)C[C@H]1C	none (no result: Vif imaging, Glyco luc inh, Myeloid diff MLP, ABCB6 inh MLPCN)
COc1ccc(NC(=O)O[C@@H](c2ccc(OC)c(O)c2)[C@H](CCO)OC)cc1	none (no result: Vif imaging, Glyco luc inh, Myeloid diff MLP, ABCB6 inh MLPCN)
N#C/C(=C\c1ccc(N2CCOCC2)o1)C(=O)Nc1ccc(O)cc1	Myeloid diff MLP active
CC(C)C(NC(=O)C12CC3CC(CC(C3)C1)C2)C(=O)N/N=C/C1=C(N2CCOCC2)C(=C\c2ccc([N+](=O)[O-])cc2)/CC1 (stereo unspecified)	Myeloid diff MLP active (no result: RAD54 inh)
Nc1c(N(CCO)C(=O)COc2ccc(Cl)cc2)c(=O)[nH]c(=O)n1Cc1ccccc1	none (no result: Vif imaging, RAD54 inh)
CN1c2ccc(Br)cc2[C@H]2[C@H](CCN2S(=O)(=O)c2cccc(F)c2)[C@@H]1CO	none (no result: Vif imaging, Glyco luc inh, Myeloid diff MLP, ABCB6 inh MLPCN)
O=C(N[C@@H]1C=C[C@H](CC(=O)N2CCCCC2)O[C@H]1CO)c1ccc2c(c1)OCO2	none (no result: Vif imaging, Glyco luc inh, Myeloid diff MLP, ABCB6 inh MLPCN)
O=C(O)CCNc1nc(C(F)(F)F)nc2ccccc12	Myeloid diff MLP active (no result: RAD54 inh)
O=C(NN(c1ccccc1)c1ccccc1)c1ccc([N+](=O)[O-])o1	none
N#CCSc1ccccc1NC(=O)COc1ccc(-c2nnco2)cc1	Myeloid diff MLP active
CCNc1nc(NC(C)C)nc(NS(=O)(=O)c2ccc(N)cc2)n1	Myeloid diff MLP active
CCn1nc([N+](=O)[O-])c(C(C#N)c2nc3cc(C(F)(F)F)ccc3s2)c(Cl)c1=O (stereo unspecified)	Myeloid diff MLP active
C[C@@H]1CN([C@H](C)CO)C(=O)c2cc(C#CC3CCCC3)cnc2O[C@H]1CN(C)C(=O)Nc1ccccc1	none (no result: Vif imaging, Glyco luc inh, Myeloid diff MLP, ABCB6 inh MLPCN)
O=S(=O)(c1cccc(Cl)c1)N1CN(CC2CCCO2)c2nc3ccccc3nc21 (stereo unspecified)	Myeloid diff MLP active
OCCNc1nc(Nc2ccccc2)nc2ccccc12	none
Cc1noc(C)c1S(=O)(=O)Nc1ccc2c(c1)C(=O)N([C@H](C)CO)C[C@H](C)[C@H](CN(C)CC1CC1)OCCCC[C@H](C)O2	none (no result: Vif imaging, Glyco luc inh, Myeloid diff MLP, ABCB6 inh MLPCN)
Cc1c(NC(=O)COC(=O)c2cc(-c3ccc(-c4ccccc4)cc3)nc3ccccc23)c(=O)n(-c2ccccc2)n1C	Myeloid diff MLP active (no result: RAD54 inh)
Cc1cccc(Sc2c([N+](=O)[O-])ncn2C)c1	none
COc1cccc(-c2nnc(NC(=O)c3ccc(S(=O)(=O)N4CC(C)OC(C)C4)cc3)o2)c1 (stereo unspecified)	Myeloid diff MLP active
C[C@@H]1CN([C@@H](C)CO)C(=O)c2cc(-c3ccc(F)cc3)cnc2O[C@H]1CN(C)CC1CCCC1	none (no result: Vif imaging, Glyco luc inh, Myeloid diff MLP, ABCB6 inh MLPCN)
CCn1nc(C(=O)Nc2nc(-c3ccccn3)cs2)c2ccccc2c1=O	none
COc1ccc(CN(C)C[C@@H]2Oc3ccc(NC(=O)NC(C)C)cc3CC(=O)N([C@@H](C)CO)C[C@@H]2C)cc1	none (no result: Vif imaging, Glyco luc inh, Myeloid diff MLP, ABCB6 inh MLPCN)
Fc1ccc(NCc2cn3ccccc3n2)cc1	Myeloid diff MLP active
COc1ccc(NC(=O)NCCCN2CCCC2=O)cc1	none
COc1cccc(S(=O)(=O)N2CC[C@@H]3[C@H](CO)Nc4ccc(C#Cc5ccccc5)cc4[C@@H]32)c1	none (no result: Vif imaging, Glyco luc inh, Myeloid diff MLP, ABCB6 inh MLPCN)
COc1ccc(C)cc1NC(=O)C1CC(=O)N(CCc2ccc(F)cc2)C1 (stereo unspecified)	none
COc1cc(-c2nnc(SCC(=O)N(Cc3ccccc3)C(C)(C)C)o2)cc(OC)c1OC	Myeloid diff MLP active (no result: RAD54 inh)
OCC(O)C1OC(Oc2ccccc2)C(O)C(O)C1O (stereo unspecified)	none (no result: RAD54 inh)
O=C(Nc1cccc(F)c1)N1C[C@H]2[C@@H](c3ccccc31)[C@@H](CO)N2C(=O)Cc1ccccc1	none (no result: Vif imaging, Glyco luc inh, Myeloid diff MLP, ABCB6 inh MLPCN)
CC(C)CCn1nnnc1CN1CCN(C(c2ccccc2)c2ccccc2)CC1	Myeloid diff MLP active
Cn1nc(-c2ccc(Cl)cc2)nc2c(=O)n(C)c(=O)nc1-2	RAD54 inh 58.5 (no result: Glyco luc inh, Myeloid diff MLP, ABCB6 inh MLPCN)
CC(C)NC(=O)Nc1ccc2c(c1)CC(=O)N([C@H](C)CO)C[C@@H](C)[C@@H](CN(C)Cc1ccc(C(F)(F)F)cc1)O2	none (no result: Vif imaging, Glyco luc inh, Myeloid diff MLP, ABCB6 inh MLPCN)
COc1cccc2nc3c(C(=O)NCCN(C)C)cccc3cc12	Glyco luc inh 49 (no result: Myeloid diff MLP, RAD54 inh)
Cc1nc(Nc2cccc(Cl)c2)c2oc3ccccc3c2n1	none
CSc1ccc(C2=C/C(=C3/SC(=S)NC3=O)c3ccccc3O2)cc1	Myeloid diff MLP active
O=C(/C=C\Nc1ccc2c(c1)OCO2)c1ccc(Cl)s1	none
Nc1ccc(-c2cc(NC=O)c3ncc(-c4cccc(C(F)(F)F)c4)n3c2)cn1	Glyco luc inh 28.6
CC1CCN(C(=O)c2ccc3c(c2NCCO)C(=O)c2ccccc2C3=O)CC1	none
COc1cc(NC(=O)C/C(C)=N/NC(=O)Cc2ccc(Cl)cc2)c(OC)cc1Cl	Vif imaging 73
Cc1ccc(-n2nnc3c(=O)n(CC(=O)OCc4ccccc4)cnc32)cc1	Vif imaging 75
O=C1/C(=C/c2cccnc2)SC(=S)N1c1ccccc1	none (no result: RAD54 inh)
CCN1CCN(C(=O)c2cc3c(-c4ccc(Cl)cc4)nn(C)c3s2)CC1	Myeloid diff MLP active
CC(C)NC(=O)c1cc2c(=O)n3ccccc3nc2s1	none
COC(=O)c1c(-n2c(C)cc(C=O)c2C)sc2c1CCCC2	Vif imaging 84
CCc1ccc(S(=O)(=O)Nc2cc3c(cc2C)n(C)c(=O)n3C)cc1	Glyco luc inh 46.3, Myeloid diff MLP inconclusive
COc1ccc(NC(=O)C2Cc3c(-c4cccc(C(C)=O)c4)ccnc3O2)cc1OC (stereo unspecified)	Myeloid diff MLP inconclusive
O=C(Nc1ccccc1)N1C[C@@H]2[C@H](c3ccccc31)[C@@H](CO)N2Cc1ccc(F)cc1	none (no result: Vif imaging, Glyco luc inh, Myeloid diff MLP, ABCB6 inh MLPCN)
C=CCN1CCCc2c(-c3ccc(OCCO)cc3)noc2-c2cc(OC)c(OC)cc2CC1	none (no result: Vif imaging, Glyco luc inh, Myeloid diff MLP, ABCB6 inh MLPCN)
O=C(NNC(=O)c1ccc([N+](=O)[O-])o1)c1ccccc1	Myeloid diff MLP active (no result: RAD54 inh)
O=C(NCC[C@H]1CC[C@H](NC(=O)C2CC2)[C@H](CO)O1)c1ccc(F)cc1	none (no result: Vif imaging, Glyco luc inh, Myeloid diff MLP, ABCB6 inh MLPCN)
